The results in this text go back to PubChem BioAssay (Tox21).

A short description of test [1]: Nuclear factor erythroid 2-related factor 2/antioxidant responsive element (Nrf2/ARE) small molecule agonists: qHTS cell viability counter screen in human keratinocytes (AID 1919968; active = well fitted cell-killing curve with a large enough effect in the repeat runs; note: nearly all actives have a fitted effect of over 55% in size). An outline of the steps: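 HaCaT ARE reporter line, 1,500 cells/well; 5 h settle, 37 C/5% CO2; cpd in DMSO pinned; 23 h exposure; CellTiter-Fluor, 1 h; fluorescence.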
(In qHTS, concentration-response curves come from the screen itself.)

Test [2] in a line: Nuclear factor erythroid 2-related factor 2/antioxidant responsive element (Nrf2/ARE) small molecule agonists: luciferase reporter gene qHTS assay in human keratinocytes (AID 1919969). Note: nearly all actives have a fitted effect of over 35% in size. On the technique in general: In a reporter assay the amount or activity of a reporter protein is the signal.
The target of test [3] is Gonadotropin-releasing hormone receptor (Homo sapiens) (UniProt P30968). Kind of test: Human gonadotropin-releasing hormone receptor (GnRHR) small molecule agonists, calcium flux assay in GnRHR-HEK293 cells (AID 1920063). Note: nearly all actives have a fitted effect of over 35% in size. An outline of the steps:
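GnRHR-HEK293, 1500 cells/well, 18 h 37 C/5% CO2; Ca dye 1 h 37 C; cpd pinned (DMSO), agonist mode; kinetic FL 480/540, 3 min, 1 s reads; 15 conc, n=3.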

Test [4] in a line: G protein-coupled receptor (GPCR) small molecule agonists, calcium flux assay: HEK293 wild type cell line counter screen (AID 1920065). Put shortly: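 Kinetic fluorescence at Ex/Em 480/540, recorded every second over 3 min, served as the read-out after compound addition. Each compound was tested at 15 concentrations in triplicate on cells pre-loaded with calcium dye for 1 h.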

Test [5] is described as follows: p53 small molecule agonists, cell-based qHTS assay with human liver microsomes (AID 1963577).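 Note: p53 response element beta-lactamase reporter cells with liver microsomes plus NADPH.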 Put shortly:
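With metabolic activation: human liver microsomes (0.5 mg/mL final) plus NADPH (0.5 mg/mL final) added alongside compounds to p53RE-bla cells; 16 h 37 C exposure; beta-lactamase read by LiveBLAzer fluorescence.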

Test [6] in a line: p53 small molecule agonists, cell-based qHTS assay with human liver microsomes: qHTS cell viability counter screen (AID 1963579). Note: nearly all actives have a fitted effect of over 45% in size. An outline of the steps: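 Metabolic activation used human liver microsomes and NADPH, both 0.5 mg/mL final, over 16 hours at 37 C on p53RE-bla cells (4,000/well). Cytotoxicity measured by CellTiter-Glo luminescence, 30 min at room temperature.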
A short description of test [7]: p53 small molecule agonists, cell-based qHTS assay with rat liver microsomes: qHTS cell viability counter screen (AID 1963580). Note: nearly all actives have a fitted effect of over 45% in size. Put shortly: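 p53RE-bla HCT-116 cells (4,000/well) rested 5 h at 37 C, then given Tox21 compounds in DMSO with rat liver microsomes (0.5 mg/mL final) plus NADPH (0.5 mg/mL final) for 16 h at 37 C. Viability read by CellTiter-Glo luminescence after 30 min at room temperature.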

The nature of test [8]: p53 small molecule agonists, cell-based qHTS assay: qHTS cell viability counter screen (AID 1963581). Note: nearly all actives have a fitted effect of over 45% in size. Put shortly:
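HCT-116 p53RE-bla cells, 4,000/well, plated 5 h before compound pin transfer; 16 h at 37 C; bla substrate 2 h RT; then CellTiter-Glo, 30 min RT, luminescence.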

The target in test [9] is Beta-2 adrenergic receptor (Homo sapiens) (UniProt P07550). As to the kind of experiment: Adrenergic beta2 receptor (ADRB2) small molecule antagonists, cell-based qHTS assay (AID 1963592). Note: series mostly up to about 92 µM; nearly all actives have a fitted effect of over 50% in size. An outline of the steps:
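Cells (CHO, stable ADRB2 overexpression) incubated 18-20hr at 37C; compounds added from DMSO; agonist mix (1nM isoproterenol, 100uM IBMX, 25uM Ro-20-1724) added; 0.5hr RT; d2-cAMP and anti-cAMP-cryptate added; 1hr RT; 665/615 nm read.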

The target of test [10] is D(2) dopamine receptor (Homo sapiens) (UniProt P14416). Kind of test: Dopamine D2 receptor (DRD2) small molecule agonists, cell-based qHTS assay (AID 1963594). Note: nearly all actives have a fitted effect of over 35% in size. An outline of the steps: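 HEK293 cells stably expressing DRD2 were cultured 24 h at 37 C, then given Ro20-1724 (0.1 mM final) and compounds for 10 min at room temperature. NKH477 (200nM) was then added for 30 min. cAMP was read by HTRF.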
D(2) dopamine receptor (Homo sapiens), sequence (P14416 whole entry, looked up): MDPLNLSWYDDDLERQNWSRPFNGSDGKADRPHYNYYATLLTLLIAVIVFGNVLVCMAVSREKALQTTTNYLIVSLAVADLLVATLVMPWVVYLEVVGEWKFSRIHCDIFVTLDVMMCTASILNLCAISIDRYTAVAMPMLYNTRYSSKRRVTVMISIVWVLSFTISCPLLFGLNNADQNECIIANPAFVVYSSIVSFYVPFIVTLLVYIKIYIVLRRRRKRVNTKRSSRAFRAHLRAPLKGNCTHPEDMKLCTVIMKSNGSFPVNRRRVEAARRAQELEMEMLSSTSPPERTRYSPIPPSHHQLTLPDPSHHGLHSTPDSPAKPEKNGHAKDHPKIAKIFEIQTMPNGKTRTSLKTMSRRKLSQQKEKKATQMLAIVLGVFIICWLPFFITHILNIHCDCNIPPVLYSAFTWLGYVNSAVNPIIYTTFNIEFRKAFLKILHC

For test [11] the target is unchanged. Kind of test: Dopamine D2 receptor (DRD2) small molecule antagonists, cell-based qHTS assay (AID 1963595; active = well fitted inhibition curve with a large enough effect in the signal ratio in the repeat runs, with a control signal flat; the % refers to the signal ratio). An outline of the steps:
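In this cell-based antagonist screen, compounds act for 10 min at room temperature before a 30 min challenge with 12 nM quinpirole and 200 nM NKH477. cAMP is quantified by HTRF competition in DRD2-HEK293 cells containing 0.1 mM Ro20-1724.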

Test [12] can be described thus: p53 small molecule agonists, cell-based qHTS assay with rat liver microsomes (AID 1963578). An outline of the steps: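 Metabolic activation by rat liver microsomes and NADPH, each 0.5 mg/mL final, added right after compounds to p53RE-bla reporter cells (4,000/well, plated 5 h earlier). 16 h at 37 C, then LiveBLAzer substrate for 2 h at room temperature in the dark; fluorescence read-out.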

The nature of test [13]: p53 small molecule agonists, cell-based qHTS assay (AID 1963582; active = well fitted activation curve with a large enough effect in the signal ratio in the repeat runs, not every such curve was filed as active; the % refers to the signal ratio). Put shortly:
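Reporter line: p53RE-bla. Pre-incubation 5 h, 37 C, 5% CO2; compound (DMSO, pin tool) 16 h, 37 C; B/G FRET substrate 2 h RT; fluorescence intensity read.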

The target of test [14] is 5-hydroxytryptamine receptor 2A (Homo sapiens) (UniProt P28223). As to the kind of experiment: 5-hydroxytryptamine receptor 2A (HTR2A) small molecule antagonists, cell-based qHTS assay (AID 1963586). Note: nearly all actives have a fitted effect of over 45% in size. Note: potency is the fitted concentration of half-maximal effect. An outline of the steps:
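Antagonist-mode intracellular calcium assay: DOI (4 nM) added after 5 min compound pre-incubation at room temperature to dye-loaded HTR2A-CHO cells. Fluorescence followed for 3 min, sampled every second.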

The target is the same in test [15]. Kind of test: 5-hydroxytryptamine receptor 2A (HTR2A) small molecule agonists, cell-based qHTS assay (AID 1963587). Note: nearly all actives have a fitted effect of over 30% in size. Put shortly: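 HTR2A-CHO cells, plated 18 h at 37 C/5% CO2, dye-loaded 1 h at 37 C; compounds in DMSO added by pin tool (agonist mode). Intracellular calcium flux read as kinetic fluorescence on FDSS over 2 min at 1 s intervals.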
For test [16], the target named is Muscarinic acetylcholine receptor M1 (Homo sapiens) (UniProt P11229). Kind of test: Cholinergic receptor muscarinic 1 (CHRM1) small molecule antagonists, cell-based qHTS assay (AID 1963588). Note: nearly all actives have a fitted effect of over 40% in size. An outline of the steps: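 CHRM1-CHO calcium-flux assay, antagonist mode. Cells were seeded 18 h, dye-loaded 1 h at 37 C and given compound for 5 min at RT, then acetylcholine was added at 50nM. FDSS fluorescence was read 3 min; 15 concentrations, three runs.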
Muscarinic acetylcholine receptor M1 (Homo sapiens), sequence (P11229 whole entry, looked up): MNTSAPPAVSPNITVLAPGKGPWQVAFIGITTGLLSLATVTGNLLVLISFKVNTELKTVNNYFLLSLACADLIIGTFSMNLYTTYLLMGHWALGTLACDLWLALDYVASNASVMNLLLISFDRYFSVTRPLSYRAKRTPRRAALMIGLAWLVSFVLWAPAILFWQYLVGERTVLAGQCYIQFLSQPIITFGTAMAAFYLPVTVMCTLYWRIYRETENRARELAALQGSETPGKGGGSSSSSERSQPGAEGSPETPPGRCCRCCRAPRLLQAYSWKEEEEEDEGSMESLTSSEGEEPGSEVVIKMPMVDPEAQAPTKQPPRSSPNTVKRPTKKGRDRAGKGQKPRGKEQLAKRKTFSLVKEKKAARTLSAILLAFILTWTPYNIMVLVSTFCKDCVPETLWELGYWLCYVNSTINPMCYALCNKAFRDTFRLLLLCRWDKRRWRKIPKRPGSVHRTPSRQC

Test [17] has the same target. Kind of test: Cholinergic receptor muscarinic 1 (CHRM1) small molecule agonists, cell-based qHTS assay (AID 1963589). Note: nearly all actives have a fitted effect of over 35% in size. An outline of the steps: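 Human M1 in stable CHO line; 18 h plating, 1 h dye load 37 C; cpd added (agonist mode); Ca2+ fluorescence kinetic read, 1 s intervals; 15 conc, 3 runs.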
The nature of test [18]: cAMP Responsive Elements (CRE) small molecule agonists, cell-based qHTS assay (AID 1963590). An outline of the steps: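 HEK 293T CRE-bla, 2,000 cells/well, 18 h preincubation 37 C/5% CO2; cpds (DMSO) pinned, 3 h; LiveBLAzer B/G FRET substrate, 2 h RT.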
Test [19] in a line: cAMP Responsive Elements (CRE) small molecule antagonists, cell-based qHTS assay (AID 1963591; active = well fitted inhibition curve with a large enough effect in the signal ratio in the repeat runs, not every such curve was filed as active; the % refers to the signal ratio). Put shortly: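 Beta-lactamase reporter read by FRET substrate (LiveBLAzer B/G) after 2 h at room temperature. CRE-bla HEK293T cells had received compound plus 0.25 uM (final) NKH477 for 3 h at 37 °C.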
Test [20] deals with Beta-2 adrenergic receptor (Homo sapiens) (UniProt P07550). Kind of test: Adrenergic beta2 receptor (ADRB2) small molecule agonists, cell-based qHTS assay (AID 1963593).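 Note: CHO cells stably overexpressing human ADRB2.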 Put shortly:
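CHO cells stably over-expressing ADRB2 were plated overnight at 37C, then dosed with compounds plus a stimulation mix containing 100uM IBMX and 25uM Ro-20-1724 for 0.5hr at room temperature. cAMP was measured by HTRF competition, 1hr.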

Records with an inconclusive call do not appear. The source made the active and inactive calls. Unless noted, calls come from the whole dose curve.

5-hydroxytryptamine receptor 2A (Homo sapiens), sequence (P28223 whole entry, looked up): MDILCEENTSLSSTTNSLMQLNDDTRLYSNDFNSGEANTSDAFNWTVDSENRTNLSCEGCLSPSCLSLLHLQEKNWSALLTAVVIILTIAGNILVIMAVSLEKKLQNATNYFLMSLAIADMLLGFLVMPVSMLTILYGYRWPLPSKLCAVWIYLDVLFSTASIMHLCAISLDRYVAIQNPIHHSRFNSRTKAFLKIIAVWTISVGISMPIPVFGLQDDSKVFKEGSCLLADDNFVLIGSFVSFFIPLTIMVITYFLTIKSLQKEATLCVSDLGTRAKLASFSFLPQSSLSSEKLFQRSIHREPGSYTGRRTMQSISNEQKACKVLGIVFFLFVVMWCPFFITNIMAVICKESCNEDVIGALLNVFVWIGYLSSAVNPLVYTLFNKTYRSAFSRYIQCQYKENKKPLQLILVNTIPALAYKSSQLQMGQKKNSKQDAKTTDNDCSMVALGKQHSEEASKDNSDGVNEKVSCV
Gonadotropin-releasing hormone receptor (Homo sapiens), sequence (P30968 whole entry, looked up): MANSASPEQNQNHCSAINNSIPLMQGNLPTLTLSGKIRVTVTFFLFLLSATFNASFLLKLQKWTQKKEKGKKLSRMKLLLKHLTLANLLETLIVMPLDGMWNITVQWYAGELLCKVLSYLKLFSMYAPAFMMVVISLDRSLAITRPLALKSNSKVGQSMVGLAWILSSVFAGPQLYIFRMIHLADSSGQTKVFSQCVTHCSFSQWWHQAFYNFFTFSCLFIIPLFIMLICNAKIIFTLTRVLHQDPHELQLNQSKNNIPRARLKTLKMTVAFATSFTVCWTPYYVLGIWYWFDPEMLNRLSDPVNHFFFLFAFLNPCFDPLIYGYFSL
Beta-2 adrenergic receptor (Homo sapiens), sequence (P07550 whole entry, looked up): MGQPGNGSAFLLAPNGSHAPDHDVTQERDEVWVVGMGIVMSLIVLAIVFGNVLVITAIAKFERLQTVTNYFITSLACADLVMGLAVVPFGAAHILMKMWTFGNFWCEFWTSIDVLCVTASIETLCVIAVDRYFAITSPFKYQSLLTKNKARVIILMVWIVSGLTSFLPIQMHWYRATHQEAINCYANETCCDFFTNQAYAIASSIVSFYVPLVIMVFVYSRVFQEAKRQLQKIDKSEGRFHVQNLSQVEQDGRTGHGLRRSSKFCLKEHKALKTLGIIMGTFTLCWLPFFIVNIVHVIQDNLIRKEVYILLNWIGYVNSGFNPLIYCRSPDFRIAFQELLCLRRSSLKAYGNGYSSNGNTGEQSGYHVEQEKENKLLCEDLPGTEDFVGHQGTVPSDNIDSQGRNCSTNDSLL

As to `CC(=O)[C@H]1CC[C@H]2[C@@H]3CCC4=CC(=O)CC[C@]4(C)[C@H]3CC[C@]12C`, the Potency result in test [1], in test [2], in test [3], in test [4], in test [5] and in [6] was “inactive” throughout. For the same compound, the Potency result in test [7], in [8], in test [9], in test [10] and in [11] was “inactive” in each case.
Turning to `O=S(=O)(O)CCN1CCN(CCO)CC1`, the Potency result in test [1], in [2], in [4], in [5], in test [12] and in test [6] was “inactive” in each case. The Potency entry in [7], in test [8], in test [13], in [14], in [15] and in test [16] was “inactive” in each case. Also, the Potency result in [17], in [18], in test [19], in test [9], in test [20] and in test [10] was “inactive” in each case. Besides, the Potency entry in test [11] was “inactive”.
On to `Oc1ccc2c(c1)OC[C@@H](N1CCC(O)(c3ccc(F)cc3)CC1)[C@H]2O`, for which the Potency result in test [1], in test [2], in test [3], in test [4], in test [5] and in test [12] was “inactive” throughout. Moreover, the Potency entry in test [6], in test [13], in test [14], in [15], in [17] and in [18] was “inactive” throughout. The Potency result in test [19], in [9], in [20] and in test [10] was “inactive” throughout.
In the case of `CCN(Cc1cccc(S(=O)(=O)O)c1)c1ccccc1`, the Potency result in test [1], in [2], in test [3], in test [4], in test [5] and in [12] was “inactive” each time. In addition, the Potency result in test [7], in test [8], in [14], in [15], in test [16] and in [17] was “inactive” each time. Moreover, the Potency entry in [18] and in test [9] was “inactive” each time.
Consider `FC(F)(F)c1ccccc1`, for which the Potency entry in test [1], in [2], in test [3], in test [4], in test [5] and in [12] was “inactive” in each case. Further, the Potency result in [6], in test [8], in test [13], in [14], in [15] and in test [16] was “inactive” in each case. The Potency entry in [17], in [18], in test [19], in test [10] and in [11] was “inactive” each time.
`CC(=O)OCc1ccccc1`: the Potency result in [1], in test [2], in test [3], in test [4], in test [6] and in [7] was “inactive” throughout. Moreover, the Potency entry in test [8], in [14], in test [16], in test [17], in [18] and in [19] was “inactive” in each case. In addition, the Potency entry in test [9], in test [20] and in test [10] was “inactive” throughout.
With `COc1cc(C(=O)N2CCCCCCC2)cc(OC)c1OC`, the Potency entry in test [1], in [2], in test [3], in test [4], in test [5] and in test [12] was “inactive” in each case. The Potency entry in test [6], in [8], in [13], in test [14], in test [15] and in test [16] was “inactive” throughout. For the same compound, the Potency result in test [17], in test [18], in [19], in [9], in [20] and in test [10] was “inactive” throughout. In test [11], the Potency result was “inactive”.
`O=C(O)CCS`: the Potency entry in test [1], in test [2], in test [3], in test [4], in test [5] and in [6] was “inactive” each time. Also, the Potency entry in test [7], in test [8], in test [13], in test [15], in [16] and in test [17] was “inactive” each time. Further, the Potency result in test [18], in test [19], in test [9], in [20], in test [10] and in test [11] was “inactive” in each case. Also, the Potency in test [14] is 3.41 µM (active).
